The values that follow come from PubChem BioAssay (EPA / NIEHS).

Activity calls are given as the source filed them. The calls were made as follows: active = hit-call score of the fitted dose curve at least 0.9, where 1 is the maximum; inactive = score below 0.9.

The experiment in a line: Tanguay_ZF_120hpf_ANY: Oregon State University Tanguay Lab 120 Hour Post-fertilization zebrafish Assay for Any Mortality and Malformation (AID 2284404). On the procedure: Tanguay_ZF_120hpf is a whole embryo, multiplexed endpoint assay using zebrafish larvae exposed for 120 hours post fertilization on a 96-well plate.Tanguay_ZF_120hpf_ANY is one of one assay component(s) measured or calculated from the Tanguay_ZF_120hpf assay. It is designed to make measurements of developmental malformations and mortality as detected with brightfield microscopy and combines scoring from 13 other assay components measuring more specific morphologies.Data from the assay component Tanguay_ZF_120hpf_ANY was analyzed into 1 assay endpoints. This assay endpoint, Tanguay_ZF_120hpf_ANY, was analyzed in the positive analysis fitting direction relative to DMSO as the negative control and baseline of activity. Using a type of morphology reporter, gain-of-signal activity can be used to understand changes in developmentals as they relate to the whole embryo. To generalize the intended target to other relatable targets, this assay endpoint is annotated to the zebrafish development intended target family, where the subfamily is embryonic morphogenesis and mortality.
Zebrafish husbandry: Tropical 5D wild-type adult zebrafish were housed in at an approximate density of 1000 per 100 gallon tank at the Sinnhuber Aquatic Research Laboratory, Oregon State University, Corvallis, OR. Each tank was kept at standard laboratory conditions of 28C on a 14-h light/10-h dark photoperiod in fish water consisting of reverse osmosis water supplemented with a commercially available salt (Instant Ocean). Spawning funnels were placed into the tanks the night prior, and embryos were collected and staged. To increase bioavailability, the chorion was enzymatically removed using pronase (63.6mg/ml, >/= 3.5U/mg, Sigma-Aldrich: P5147) at 4 hours post fertilization (hpf) using a custom automated dechorionator.Chemical exposures: Six hpf dechorionated embryos were placed 1 embryo per well in a 96-well plate prefilled with 90 ul of EM using automated embryo placement systems (AEPS). Ten microliters of each row of dilution plate 2 was added to 2 exposure plates. The final DMSO concentration used was 0.64% (vol/vol). Thirty-two embryos were also exposed to 5uM trimethyltin chloride (positive control). Plates were sealed to prevent evaporation and foil covered to reduce light exposure and kept in a 28C incubator. Embryos were statically exposed until 120 hpf. At 24 hpf, embryos were assessed for photomotor response using a custom photomotor response analysis tool (PRAT) and for developmental toxicity endpoints (MO24: mortality at 24 hpf, DP: developmental progression, SM: spontaneous movement, and NC: notochord distortion). At 120 hpf, locomotor activity was measured using Viewpoint Zebralab and assessed for 13 endpoints. Zebrafish acquisition and analysis program (ZAAP), a custom program designed to inventory, acquire, and manage zebrafish data, was used to collect developmental endpoints as either present or absent (i.e., binary responses were recorded). If mortality occurred for an embryo (at either 24 or 120 hpf), the non-mortality endpoints were not measured.
Take `OCCCC(F)(F)C(F)(F)C(F)(F)C(F)(F)C(F)(F)C(F)(F)C(F)(F)F`: the call was inactive. Usually AC50 stands for the concentration giving half of the maximal activity seen. Take `C=CC(F)(F)C(F)(F)C(F)(F)C(F)(F)C(F)(F)C(F)(F)C(F)(F)C(F)(F)C=C`: the half-maximal activity concentration (AC50) was 10.3 µM (active). With `FC(F)(F)C(F)(F)C(F)(F)C(F)(F)CCI`, the molecule was called inactive.

As for `O=C(O)C(F)(F)C(F)(F)C(F)(F)C(F)(F)C(F)(F)C(F)(F)C(F)(F)C(F)(F)C(F)(F)C(F)(F)C(F)(F)C(F)(F)C(F)(F)F`, the molecule was classed as inactive. Consider `O=P(O)(O)OCCC(F)(F)C(F)(F)C(F)(F)C(F)(F)C(F)(F)C(F)(F)F`, for which the AC50 was 39.1 µM (active). On to `FC(F)(F)C(F)(F)C(F)(F)C(F)(F)C(F)(F)CCI`, for which the outcome was inactive. Same read-out and setting: the entry for `CCCCCCCCC(F)(F)C(F)(F)C(F)(F)C(F)(F)C(F)(F)C(F)(F)F` is “inactive”. With `CC(C)(C)C(=O)CC(=O)C(F)(F)C(F)(F)C(F)(F)F`, the result was inactive. Regarding `O=C(CC(=O)C(F)(F)C(F)(F)F)C(F)(F)F`, the AC50 was 0.0499 µM (active). `O=C(O)C(F)(OC(F)(F)C(F)(OC(F)(F)C(F)(OC(F)(F)C(F)(F)C(F)(F)F)C(F)(F)F)C(F)(F)F)C(F)(F)F` (stereo not given): the molecule was classed as inactive. Same read-out and setting: to `FC(F)(F)C(F)(F)C(F)(F)C(F)(F)C(F)(F)C(F)(F)C(F)(F)Br` belongs “inactive”; to `OCCCC(F)(F)C(F)(F)C(F)(F)F`, “inactive”. Take `O=S(=O)(O)C(F)(F)C(F)(F)C(F)(F)C(F)(F)C(F)(F)C(F)(F)C(F)(F)F`: the AC50 was 33 µM (active). For the molecule `COC(=O)CCC(F)(F)C(F)(F)C(F)(F)C(F)(F)F`, the call was inactive. Same read-out and setting: the entry for `FC(F)(F)C(F)(F)C(F)(F)C(F)(F)C(F)(F)C(F)(F)C(F)(F)I` is “inactive”. Same read-out and setting: the entry for `OCC(F)(F)C(F)(F)C(F)(F)C(F)(F)C(F)(F)C(F)F` is “inactive”.

Take `O=C(O)C(F)(F)C(F)(F)C(F)(F)C(F)(F)C(F)(F)C(F)(F)C(F)(F)C(F)(F)C(F)(F)C(F)F`: the AC50 is 28.8 µM (active). Regarding `FC(F)(F)C(F)(F)C(F)(F)C(F)(F)C(F)(F)C(F)(F)C(F)(F)C(F)(F)F`, the result was inactive. With `FC(F)(F)C(F)(F)C(F)(F)N(C(F)(F)C(F)(F)C(F)(F)F)C(F)(F)C(F)(F)C(F)(F)F`, the molecule was called inactive.

For the molecule `O=C(O)C(F)(F)C(F)(F)C(F)(F)C(F)(F)F`, the molecule was called inactive. Same read-out and setting: to `OCC(F)(F)C(F)(F)C(F)(F)C(F)F` belongs “inactive”.

With `O=C(O)C(F)(F)C(F)(F)C(F)(F)F`, the outcome was inactive. Same read-out and setting: the entry for `N=C(N)C(F)(F)C(F)(F)C(F)(F)C(F)(F)C(F)(F)C(F)(F)C(F)(F)F` is “inactive”; for `C=C(C)C(=O)OCC(F)(F)C(F)(F)C(F)(F)F` it is “inactive”. The same measure, in the same setting: the entry for `OCC(F)(F)C(F)(F)C(F)(F)F` is “inactive”; for `O=S(=O)(OCCOC(F)(F)F)C(F)(F)F` it is “inactive”. As for `C=CC(=O)OCC(F)(F)C(F)(F)C(F)(F)C(F)(F)COC(=O)C=C`, the AC50 is 14.2 µM (active). `FC1CC(F)(F)C(F)(F)C1(F)F` (stereo not given): the outcome was inactive.

Consider `O=C(O)C(F)(F)C(F)(F)OC(F)(F)F`, for which the molecule was classed as inactive. Still for that read-out and setting: the entry for `O=C(O)C(F)(F)C(F)(F)F` is “inactive”; for `NC(=O)C(F)(F)C(F)(F)C(F)(F)C(F)(F)F` it is “inactive”; for `O=C(O)C(F)(F)C(F)(F)C(F)F` it is “inactive”. Take `O=C(O)C(F)(F)C(F)(F)C(F)(F)C(F)(F)C(F)(F)C(F)(F)C(F)(F)C(F)(F)C(F)(F)C(F)(F)C(F)(F)C(F)(F)F`: the AC50 was 26.3 µM (active). As for `O=C(O)C(F)(F)C(F)(F)C(F)(F)C(F)(F)C(F)(F)C(F)(F)C(F)(F)C(F)(F)Cl`, the AC50 was 39.8 µM (active). Take `Cc1ccc(S(=O)(=O)OCC(F)(F)C(F)(F)C(F)(F)C(F)(F)C(F)(F)C(F)F)cc1`: the outcome was inactive. For the molecule `FC(F)(F)C(F)(F)C(F)(F)C(F)(F)C(F)(F)C(F)(F)CC1CO1` (stereo not given), the result was inactive. Consider `C=C(C)C(=O)OCC(F)(F)C(F)(F)C(F)(F)C(F)(F)C(F)(F)C(F)(F)C(F)(F)F`, for which the outcome was inactive. With `FC(F)(F)C(F)(F)C(F)(F)C(F)(F)C(F)(F)C(F)(F)C(F)(F)C(F)(F)CCS`, the molecule was classed as inactive.

With `FC(F)(F)C(F)(F)C(F)(F)CI`, the outcome was inactive. On to `CCO[Si](CCC(F)(F)C(F)(F)C(F)(F)C(F)(F)C(F)(F)C(F)(F)F)(OCC)OCC`, for which the result was inactive.
